TGFb inhibitor – blocks TGF-b signaling | AID 588855 | Potency, µM (doses to about 46.1 µM), inactives show top-dose activity, negative = inhibition, most hits filed as inhibitors | HepG2 CAGA-GFP TGF-b/SMAD3 reporter, GFP fluorescence, 18 h; TGF-beta stimulated, 500 pg/mL final | 410,000 tested, 1.2% active; also: % is scaled to controls: 0 for no effect and ±100 for the full control effect; nearly all actives have a fitted effect of over 65% in size
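Read-out: total well GFP (ex488/em500-530) summed from mean per-cell fluorescence. Cells: HEPG2 CAGA-GFP, 1% FBS DMEM, 18 h at 37 degrees C with 500 pg/mL final TGF-beta. Unstimulated wells served as the full-inhibition control; stimulated DMSO wells = 0%.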
HepG2 viability – kills HepG2 cells in TGF-b inhibitor counter-screen. Potency, µM (doses to about 46.1 µM), without a hit: top-dose activity change, negative = cytotoxicity, most hits filed as cytotoxic. AID 588856. HepG2 CAGA-GFP viability, ATP luminescence, 18 h. 410,000 tested, 0.76% active
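HepG2 CAGA-GFP cells (1000/well, DMEM with 1% FBS) received compound, then TGF-beta at 500 pg/mL final, and were incubated 18 hours at 37 degrees C. Viability was read by CellTiter-Glo luminescence. Media-only wells were set as complete cell-killing and DMSO as no toxicity.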
RORgamma inh – ROR gamma (mouse) transcription inhibition | 310,000 tested, 5.4% active | Potency, µM (top dose mostly 53.6 µM), without a hit: top-dose activity change, negative = inhibition, hits mostly inhibitors | AID 2551 | Drosophila S2 Gal4-RORgamma UAS-luciferase reporter, 20 h | P51450; also: % is scaled to controls: 0 for no effect and ±100 for the full control effect; nearly all actives have a fitted effect of over 60% in size
Target sequence (P51450 whole entry, looked up, the tested form may be a part): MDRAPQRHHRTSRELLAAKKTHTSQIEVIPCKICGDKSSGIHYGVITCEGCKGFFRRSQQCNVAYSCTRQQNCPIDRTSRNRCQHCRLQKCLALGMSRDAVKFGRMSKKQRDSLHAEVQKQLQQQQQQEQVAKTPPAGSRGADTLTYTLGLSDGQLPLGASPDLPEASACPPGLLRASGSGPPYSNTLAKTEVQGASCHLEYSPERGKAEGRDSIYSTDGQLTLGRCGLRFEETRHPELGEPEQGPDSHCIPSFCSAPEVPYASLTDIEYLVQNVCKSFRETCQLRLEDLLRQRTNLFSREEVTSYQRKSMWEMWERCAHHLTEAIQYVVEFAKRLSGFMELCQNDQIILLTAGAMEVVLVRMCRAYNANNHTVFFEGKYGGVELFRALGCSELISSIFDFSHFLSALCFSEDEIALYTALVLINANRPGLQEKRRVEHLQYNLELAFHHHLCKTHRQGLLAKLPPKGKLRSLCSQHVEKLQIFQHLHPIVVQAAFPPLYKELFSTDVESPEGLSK
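ROR gamma transcriptional activity was tracked as Gal4-UAS luciferase output in stably transfected Drosophila Schneider cells, with compound added 1 hr before 700 uM copper sulfate induction and a 20 hr ambient-temperature incubation.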
S2 tox – reduces viability in counter-screen for ATXN expression inhibitors | S2 cells (HEK-293 line with an ATXN2-luciferase reporter) viability, CellTiter-Fluor protease fluorescence, 24 h | Potency, µM (highest dose often 56.7 µM), actives largely listed as cytotoxic | 400,000 tested, 0.49% active; also: nearly all actives have a fitted effect of over 40% in size
ATXN2 expr inh – ATXN2 expression inhibition; HEK-293 ATXN2-luciferase reporter, luminescence, 24 h; Potency, µM (doses to about 57 µM), without a hit: at the highest dose activity change, negative = inhibition, hits mostly inhibitors; 360,000 tested, 0.72% active; AID 1745845; also: % is scaled to controls: 0 for no effect and ±100 for the full control effect; nearly all actives have a fitted effect of over 55% in size
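ATXN2-luciferase reporter cells (luciferase flanked by upstream and downstream ATXN2 gene portions) were treated 24 h at 37 °C with compounds at up to 57 uM. SteadyGlo luminescence gave expression; GF-AFC fluorescence gave viability.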
VP16 counter – inhibits Gal4-VP16 luciferase reporter, ROR gamma counter-screen | Drosophila S2 Gal4-VP16 UAS-luciferase, luminescence, 20 h | AID 2546 | 310,000 tested, 3.5% active | Potency, µM (highest dose often 53.6 µM), for the others: top-dose activity, negative = inhibition, hits mostly inhibitors;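 also: Gal4-VP16 expression switched on by copper sulfate through the metallothionein promoter; % is scaled to controls: 0 for no effect and ±100 for the full control effect; nearly all actives have a fitted effect of over 50% in size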
An asterisk follows results filed as active; i = inactive; u = inconclusive; x = no result shown; [ ] = dose if it differs, or a comment. In the library only some 6.1% were active in any assay of this set; here they are far more common. Calls follow the shape of the dose curve; as a rule, active = well fitted curve in the direction sought with a large enough effect; inconclusive = small, poorly fitted or top-dose-only effect, or another doubt; inactive = no such curve, though single readings can be large; an effect the other way counts as inactive or inconclusive. Potency is read from the fitted curve at half-maximal effect.

SMILES	TGFb inhibitor	HepG2 viability	RORgamma inh	S2 tox	ATXN2 expr inh	VP16 counter
Cc1cccc(C(=O)NC(=S)Nc2ccccc2C(=O)O)c1	0%	-1%	1%	i	3%	-10%
Cc1cccc(NC(=O)Cn2c(=O)n(Cc3nc(-c4ccccc4)no3)c(=O)c3ccccc32)c1	-28%	-31%	x	x	x	x
CCN(CC)CCNc1ncnc2c1[nH]c1ccc(OC)cc12	x	x	23%	x	x	-1%
CCN(c1cccc2ccccc12)S(=O)(=O)c1cccs1	u	-34%	x	i	0%	x
C=C1C(=O)[C@@]23C(CC[C@@H]1[C@H]2O)[C@@]12CO[C@]3(O)[C@@H](O)[C@@H]1C(C)(C)CC[C@@H]2O (some centres undefined)	x	x	x	x	9.7µM*	x
COCCn1c(=O)c(-c2cccc(C#N)c2)nc2cnc(N3CCN(C)CC3)nc21	x	x	-9%	x	x	-3%
O=C(Nc1nc(-c2ccccn2)cs1)c1cc2ccccc2o1	u	-32%	1.6µM*	i	-19%	11µM*
CCC1(CC)Cc2ccccc2-c2nc(NN)[nH]c(=O)c21	-12%	-11%	10µM*	i	1%	16µM*
CCCC(=O)OCOC(=O)C1=C(C)NC(C)=C(C(=O)OC)C1c1cccc(Cl)c1Cl (centres undefined)	x	x	x	i	6%	x
CCCOC1(C(F)(F)F)NC(=O)N(c2ccc(Cl)cc2)C1=O (centres undefined)	-4%	-6%	x	u	-36%	x
Cn1c(N/N=C/c2ccccc2)nc2sc3c(c2c1=O)CCC3	-6%	-16%	1.6µM*	i	-6%	7.1µM*
Nc1nonc1-n1nnc(C(=O)N/N=C/c2ccc(OCc3ccccc3)cc2)c1CNc1ccccc1	-19%	-29%	11µM*	i	-12%	u
O=C(O)CSCC(=O)Nc1ccc(-c2nc3ccccc3s2)cc1	-20%	-13%	u	i	-11%	-22%
CCOC(=O)c1ccc(N2CCN(c3ccccc3F)CC2)c(NC(=O)Nc2cccc(OC)c2)c1	-14%	-13%	32%	i	-7%	-5%
Cc1cccc(Cn2c(-c3cccc(Br)c3)nc3ccccc32)c1	u	-25%	x	x	x	x
Cc1c(O)ccc(C(=O)COc2ccccc2F)c1O	16%	-23%	23%	x	x	-9%
COc1cc(OC)c(OC)cc1/C=c1\[nH]c(=O)/c(=C/c2cc(OC)c(OC)cc2OC)[nH]c1=O	u	-24%	x	x	x	x
CCOc1cccc2sc(N(Cc3cccnc3)C(=O)c3ccc(C#N)cc3)nc12	u	-33%	x	x	x	x
Cc1ccc2nc(NC(=O)c3ccccc3F)sc2c1	-2%	-2%	1.3µM*	i	63%	7.1µM*
O=C(CNC(=O)c1ccc(Br)cc1)c1ccccc1	-20%	-12%	13µM*	i	7%	-29%
COc1ccc(C(NC(C)=O)c2cc(Cl)c3cccnc3c2O)cc1OC (centres undefined)	u	-38%	4µM*	u	u	-25%
CCc1cccc(NC(=O)CCN2C(=O)c3ccccc3Sc3ncccc32)c1	-23%	-30%	x	x	x	x
Cc1cc([N+](=O)[O-])ccc1N=Nc1c(N)[nH]n(-c2ccccc2)c1=O	0%	3%	18%	i	-22%	-3%
O=C(CSc1ncccc1-c1nc2ccccc2[nH]1)NCc1ccco1	-7%	-17%	-10%	i	62%	0%
CCc1ccc2oc(C(=O)Nc3sc4c(c3C(=O)NC)CCCC4)cc(=O)c2c1	23%	8%	x	i	11%	x
SMILES	TGFb inhibitor	HepG2 viability	RORgamma inh	S2 tox	ATXN2 expr inh	VP16 counter
COc1ccc(/C=c2\s/c(=C/C(=O)c3ccc(C)cc3)[nH]c2=O)cc1OC	25%	-17%	13µM*	x	u	u
O=C(C[n+]1cc(-c2ccc(F)cc2)n2c1CCC2)Nc1nc(-c2ccccc2)cs1	10%	5%	-6%	i	26%	3%
C[C@H]1CN([C@@H](C)CO)C(=O)CCCn2nncc2CO[C@@H]1CN(C)S(=O)(=O)c1cn(C)cn1	21%	37%	x	i	7%	x
Oc1c(Br)cc(Br)cc1C=Nc1ccc2c(c1)OCO2	13%	-3%	18µM*	i	-24%	u
COc1ccc(CN2CCC3(CC2)c2ccccc2[C@@H](NC(=O)c2ccsc2)[C@@H]3OC)cc1O	x	x	x	i	x	x
CN(c1ccccc1)S(=O)(=O)c1ccc(NC(=O)c2ccc(-c3ccccc3)cc2)cc1	-19%	-1%	u	i	u	-17%
Cc1cc(C)c(C#N)c(Nc2ccccc2Cl)n1	0%	-25%	-12%[10 µM]	i	0%	-3%
O=C(c1ccccc1)N1CCC(c2nc3ccccc3o2)CC1	0%	4%	x	x	x	x
Cc1cccc(C)c1N=C1NN=C(c2ccccc2F)CS1	u	-56%	7.9µM*	i	1%	10µM*
O=S(=O)(c1ccccc1)N1CCC(c2ccncc2)CC1	u	-29%	x	x	x	x
NS(=O)(=O)c1ccc(NC(=S)N2CCc3ccccc32)cc1	-12%	-25%	8%	i	1%	5%
C#CCOCCOCCOCCNc1nc(N2CCN(C(=O)CCCCCCCCCCNC(=O)[C@H](CCCCN)n3cc(CCCC(=O)O)nn3)CC2)nc(N2CCN(C(=O)CCCCCCCCCCNC(=O)[C@H](CCCCN)n3cc(CCCC(=O)O)nn3)CC2)n1	-11%	-2%	x	i	-30%	x
O=C(N/N=C/c1ccccc1O)c1cccc(C(F)(F)F)c1	u	-52%	1µM*	u	3.2µM*	2µM*
N=C1SCC(=O)N1c1ncc(Cc2ccc(F)cc2)s1	u	-27%	0.32µM*	u	u	0.2µM*
COc1ccc(C2NC(=O)N(C)C3=C2C(=O)N(c2ccc(F)cc2)C3)cc1 (centres undefined)	1%	-3%	x	u	-7%	x
O=C(CCCSc1nc2ccccc2[nH]1)Nc1nnc(-c2ccccc2)o1	u	-39%	13µM*	i	-16%	-22%
O=C(CSc1nc(Cc2ccccc2)nc2ccccc12)c1ccc2c(c1)OCCO2	3%	-4%	6.3µM*	i	-21%	u
CCCCN(CCCC)S(=O)(=O)c1ccc(C(=O)Nc2nnc(COC)o2)cc1	u	-17%	0.45µM*	u	-36%	1µM*
NC(CCc1ccccc1)c1csc(NC(=O)Nc2cccc(C(F)(F)F)c2)n1 (centres undefined)	u	11µM*	x	x	u	x
CCOC(=O)C1=C(C)C(c2ccccc2OC)NC(=S)N1 (centres undefined)	-15%	-15%	2.8µM*	i	-7%	0%
